Laboratory results: PubChem BioAssay (NCATS)
Records with an inconclusive call do not appear. Activity calls are given as the source filed them. Calls follow the shape of the dose curve; as a rule, active = well fitted curve in the direction sought with a large enough effect; inconclusive = small, poorly fitted or top-dose-only effect, or another doubt; inactive = no such curve, though single readings can be large; an effect the other way counts as inactive or inconclusive.

Assays:
[1] = target: Cellular tumor antigen p53 (Homo sapiens) (UniProt P04637); assay: Primary qHTS for small molecule compounds that upregulate eGFP-tagged delta133p53alpha (in N-terminal) cells. (AID 2060322); conditions: NCI-H358 eGFP-delta133p53alpha fluorescence, 24 h; activation: hits give high values;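 also: series mostly up to about 56 µM; 0% = DMSO vehicle and 100% = reference activator; nearly all actives have a fitted effect of over 75% in size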
Chain of Cellular tumor antigen p53 (Homo sapiens) (P04637 whole entry, looked up): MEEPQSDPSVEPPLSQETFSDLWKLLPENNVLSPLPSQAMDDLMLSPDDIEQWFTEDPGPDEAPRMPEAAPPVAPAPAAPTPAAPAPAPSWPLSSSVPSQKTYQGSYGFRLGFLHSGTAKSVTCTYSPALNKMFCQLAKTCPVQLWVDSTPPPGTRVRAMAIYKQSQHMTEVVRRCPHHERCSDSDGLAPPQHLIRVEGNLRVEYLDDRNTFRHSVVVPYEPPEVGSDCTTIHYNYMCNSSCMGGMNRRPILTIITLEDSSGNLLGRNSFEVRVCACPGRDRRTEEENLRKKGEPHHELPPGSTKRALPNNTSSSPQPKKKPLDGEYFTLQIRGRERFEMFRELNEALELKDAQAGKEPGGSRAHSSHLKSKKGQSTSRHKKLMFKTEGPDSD
Method in brief: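 NCI-H358 cells pre-induced 24 h with 10 ng/ml doxycycline to express N-terminal eGFP-delta133p53alpha, then dosed 24 h at 37C without doxycycline; fixed, Hoechst-stained, GFP intensity by laser scanning cytometry, normalized to DMSO (0%) and 57.5 uM 5-azacytidine (100%).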

[2] = target: Aldehyde dehydrogenase, mitochondrial (Homo sapiens) (UniProt P05091); assay: qHTS for Inhibitors of the Aldehyde Dehydrogenase Family (ALDH2) Primary screen (AID 2061308);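 also: plate controls were vehicle for no effect and reference inhibitor for full effect; nearly all actives have a fitted effect of over 55% in size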
[3] = target: Retinaldehyde dehydrogenase 3 (Homo sapiens) (UniProt P47895); assay: qHTS for Inhibitors of the Aldehyde Dehydrogenase Family (ALDH1A3) Primary screen (AID 2061315);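 also: plate controls were DMSO vehicle for no effect and reference inhibitor for full effect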

C[C@@H]1C[C@H](O)/C=C/[C@H](O)[C@@H](O)CC(=O)O1
inactive: activation [1] -9.92% | Potency [2] | Potency [3]

CC(=O)CCC1=C(C)C(O[C@@H]2O[C@H](CO)[C@@H](O)[C@H](O)[C@H]2O)C(O)CC1(C)C (some centres undefined)
inactive: activation [1] -3.82% | Potency [2] | Potency [3]

Cc1ccc(C)c(NC(=O)[C@@H]2CCCN2S(=O)(=O)c2cccc3cccnc23)c1
inactive: activation [1] -4.33% | Potency [2] | Potency [3]

CC(=O)OC1C[C@]2(C)C(O)CC(C)=C[C@H](OC(=O)c3ccc(O)cc3)C2[C@]1(O)C(C)C (some centres undefined)
inactive: activation [1] -20.6% | Potency [2] | Potency [3]

CC(C)CC(=O)OC[C@H]1O[C@@](COC(=O)CC(C)C)(O[C@H]2O[C@H](CO)[C@@H](O)[C@H](O)[C@H]2O)[C@@H](OC(=O)CC(C)C)[C@@H]1OC(=O)CC(C)C
inactive: activation [1] -0.763% | Potency [2] | Potency [3]

C=C1[C@H](OC(C)=O)[C@H]2[C@@H](OC(C)=O)C(C)C[C@]2(OC(C)=O)C(=O)[C@H](C)/C=C/C(C)(C)C(=O)[C@H](OC(=O)C(C)C)[C@H]1OC(C)=O (some centres undefined)
inactive: activation [1] -13.7% | Potency [2] | Potency [3]

CC(C)=CCC[C@](C)(O)[C@H]1CC[C@]2(C)[C@@H]1[C@H](O)CC1[C@@]3(C)CC[C@H](O)C(C)(C)C3[C@@H](O[C@@H]3O[C@H](CO)[C@@H](O)[C@H](O)[C@H]3O[C@@H]3OC[C@@H](O)[C@H](O)[C@H]3O)C[C@]12C (some centres undefined)
inactive: activation [1] -16.8% | Potency [2] | Potency [3]

C=CC[C@]12C[C@@H](OC)C(=O)C(OC)=C1O[C@@H](c1cc(OC)c3c(c1)OCO3)[C@@H]2C
inactive: activation [1] -13.4% | Potency [2] | Potency [3]
